PubChem BioAssay AID1159580 (chemical genetic matrix, 2015)
Several values for one entry are separate records, joined by “and”; a condition that tells them apart may be missing. Equal entries are not always repeated. Out of some 5,500 compounds screened, about 2,000 (36%) were called active. Inconclusive results (about 18%) are left out. No stated cut-off is given here; in the data, active means normalized growth mostly below about 0.91 (no sharp cut-off); inconclusive means no clear call, values can overlap the other calls; inactive means mostly above about 0.92. The list shows a part of the results.

Experiment: chemical genetic growth profiling, strain panel (AID 1159580);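 further: tested at 20 µM; growth read once vehicle control cultures reached saturation at 30 °C; 1 = growth at the plate median or of vehicle wells; lower values mean less growth of the strain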
Conditions: S. cerevisiae deletion strains, growth OD

Measured: normalized growth

C1CCN2C[C@@H]3C[C@H](CN4CCCC[C@@H]34)[C@H]2C1
inactive: locus YAL013W, strain DEP1, hits give low values 1.04 | locus YAL021C, strain ccr4, hits give low values 0.995 | locus YAL026C, strain drs2, hits give low values 1.02 | locus YAL030W, strain snc1, hits give low values 1.01 | locus YBL061C, strain skt5, hits give low values 0.999 | locus YBR009C, strain hhf1, hits give low values 1 | locus YBR021W, strain FUR4, hits give low values 1.02 | locus YBR023C, strain chs3, hits give low values 1.01 | locus YBR171W, strain sec66, hits give low values 1.01 | locus YBR229C, strain ROT2, hits give low values 0.999 | locus YBR231C, strain swc5, hits give low values 1.03 | locus YBR279W, strain paf1, hits give low values 1.01 | locus YCL011C, strain gbp2, hits give low values 1 | locus YCL016C, strain dcc1, hits give low values 0.991 | locus YCL029C, strain bik1, hits give low values 0.995 | locus YCL061C, strain MRC1, hits give low values 1.01 | locus YCL069W, strain vba3, hits give low values 1.01 | locus YCR088W, strain abp1, hits give low values 1.01 | locus YDL005C, strain med2, hits give low values 1.02 | locus YDL035C, strain GPR1, hits give low values 1.02 | locus YDL040C, strain nat1, hits give low values 1 | locus YDL074C, strain BRE1, hits give low values 1.01 | locus YDL101C, strain DUN1, hits give low values 1.01 | locus YDL134C, strain PPH21, hits give low values 1 | locus YDL185W, strain tfp1, hits give low values 1 | locus YDL192W, strain arf1, hits give low values 1.01 | locus YDR001C, strain nth1, hits give low values 1.01 | locus YDR069C, strain doa4, hits give low values 1.01 | locus YDR101C, strain arx1, hits give low values 1 | locus YDR137W, strain rgp1, hits give low values 1.01 | locus YDR150W, strain NUM1, hits give low values 1.01 | locus YDR159W, strain sac3, hits give low values 1.05 | locus YDR162C, strain NBP2, hits give low values 1.01 | locus YDR195W, strain ref2 0.996 | locus YDR297W, strain sur2, hits give low values 1.03 | locus YDR318W, strain mcm21, hits give low values 1.01 | locus YDR334W, strain swr1, hits give low values 1.01 | locus YDR335W, strain msn5, hits give low values 1.01 | locus YDR388W, hits give low values 0.994 | locus YDR392W, strain spt3, hits give low values 1.02 | locus YDR502C, strain sam2, hits give low values 1.01 | locus YEL003W, strain gim4, hits give low values 1.01 | locus YEL037C, strain rad23, hits give low values 0.994 | locus YEL061C, strain CIN8 (second series), hits give low values 1.01 | locus YEL061C, strain CIN8, hits give low values 1 | locus YER015W, strain faa2, hits give low values 1 | locus YER016W, strain bim1, hits give low values 1 | locus YER110C, hits give low values 0.999 | locus YER111C, strain swi4, hits give low values 0.993 | locus YER155C, strain BEM2 (second series), hits give low values 1.04 | locus YER155C, strain BEM2, hits give low values 1.01 | locus YER167W, strain BCK2, hits give low values 1.03 | locus YFR010W, strain ubp6, hits give low values 1.02 | locus YGL078C, strain dbp3, hits give low values 1 | locus YGL086W, strain mad1, hits give low values 1.01 | locus YGL167C, strain pmr1, hits give low values 1 | locus YGL173C, strain kem1, hits give low values 1.02 | locus YGL227W, strain vid30, hits give low values 1.01 | locus YGL240W, strain doc1, hits give low values 1.04 | locus YGL248W, strain PDE1, hits give low values 1 | locus YGL253W, strain hxk2, hits give low values 1 | locus YGR135W, strain pre9, hits give low values 0.996 | locus YGR252W, strain gcn5, hits give low values 1.02 | locus YHR013C, strain ard1, hits give low values 1.01 | locus YHR027C, strain rpn1, hits give low values 1.01 | locus YHR030C, strain SLT2, hits give low values 1.01 and 1.07 | locus YHR079C, strain IRE1 (second series), hits give low values 1 | locus YHR079C, strain IRE1, hits give low values 1.03 | locus YHR094C, strain hxt1, hits give low values 0.995 | locus YHR129C, strain ARP1, hits give low values 1.01 | locus YHR142W, strain chs7, hits give low values 1 | locus YHR200W, strain rpn10, hits give low values 1 | locus YIL066C, strain RNR3, hits give low values 1.03 | locus YIL073C, strain SPO22, hits give low values 1.02 | locus YIL125W, strain kgd1, hits give low values 1 | locus YIR030C, strain dcg1, hits give low values 1 | locus YJL092W, strain hpr5, hits give low values 1 | locus YJL095W, strain BCK1 (second series), hits give low values 1.01 | locus YJL095W, strain BCK1, hits give low values 1.02 and 1.04 | locus YJL115W, strain asf1, hits give low values 0.993 | locus YJL129C, strain trk1, hits give low values 1 | locus YJL134W, strain LCB3, hits give low values 1.01 | locus YJL154C, strain vps35, hits give low values 1 | locus YJL164C, strain tpk1, hits give low values 0.997 | locus YJL166W, strain qcr8, hits give low values 1.01 | locus YJL168C, strain set2, hits give low values 1 | locus YJL187C, strain SWE1 (second series), hits give low values 1.01 | locus YJL187C, strain SWE1, hits give low values 0.991 | locus YJR043C, strain POL32, hits give low values 1.01
